# Bioassay records as filed in PubChem.
# AMA1-RON2 inh: qHTS for Inhibitors of AMA1-RON; Towards Development of Antimalarial Drug Lead: Primary Screen. Plasmodium falciparum AMA1 (3D7) - RON2 peptide interaction. AlphaScreen AMA1-biotinylated RON2 peptide binding. Potency, µM (doses to about 58.2 µM), for the others: at the top dose activity change, negative = inhibition, usual class: inhibitors. actives 0.2% (n = 360,000). AID 720542, 2013;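 further: 0% = vehicle wells and -100% = peptide control; nearly all actives have a fitted effect of over 45% in size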
#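 AMA1 (3D7) with his tag at 25 nM final met compounds first, then biotinylated RON2 peptide at 25 nM; detection used donor plus acceptor beads, 10 µg/mL apiece, read by AlphaScreen after 30 min at room temperature.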
# VACV Venus inh: qHTS for Stage-Specific Inhibitors of Vaccinia Orthopoxvirus: Venus Reporter Primary qHTS; AID 720580, 2013; Potency, µM (highest dose often 36.5 µM), without a hit: top-dose activity change, negative = inhibition, most hits filed as inhibitors; actives 0.46% (n = 330,000); Vaccinia virus Venus reporter expression, fluorescence; calls by dose curve; tested in A549 cells; further: on the % scale 0 is the no-effect control and ±100 the full control effect; nearly all actives have a fitted effect of over 30% in size
# Vaccinia mCherry: qHTS for Stage-Specific Inhibitors of Vaccinia Orthopoxvirus: mCherry Reporter Primary qHTS; Vaccinia virus mCherry reporter infection, fluorescence; Potency, µM (series often up to 36.5 µM), for inactives: top-dose activity change, negative = inhibition, actives largely listed as inhibitors; actives 0.63% (n = 310,000); AID 720579, 2013; calls by dose curve; tested in A549 cells; further: on the % scale 0 is the no-effect control and ±100 the full control effect; nearly all actives have a fitted effect of over 35% in size
# AmpC no deterg: qHTS Inhibitors of AmpC Beta-Lactamase (assay without detergent); P00811; AmpC nitrocefin hydrolysis, absorbance 480 nm, 0.0001% Triton; Potency, µM (doses to about 57.1 µM), inactives show at the highest dose activity change, negative = inhibition, hits mostly inhibitors; actives 0.52% (n = 330,000); AID 485341, 2010;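 further: plate controls were no compound for no effect and no enzyme for full effect; nearly all actives have a fitted effect of over 20% in size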
# Target sequence (P00811 whole entry, looked up): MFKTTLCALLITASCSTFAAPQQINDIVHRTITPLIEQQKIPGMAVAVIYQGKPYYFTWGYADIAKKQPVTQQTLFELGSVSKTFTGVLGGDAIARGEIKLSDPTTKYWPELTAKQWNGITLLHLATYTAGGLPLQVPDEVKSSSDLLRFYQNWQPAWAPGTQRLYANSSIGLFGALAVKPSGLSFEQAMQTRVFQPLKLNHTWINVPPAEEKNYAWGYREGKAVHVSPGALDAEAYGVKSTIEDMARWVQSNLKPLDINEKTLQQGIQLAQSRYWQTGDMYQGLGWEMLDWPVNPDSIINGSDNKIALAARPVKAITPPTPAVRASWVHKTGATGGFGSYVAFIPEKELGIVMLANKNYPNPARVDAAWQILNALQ
#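 AmpC (5.3 nM in the dispensed reagent) in 20 mM phosphate pH 7.0 with 0.01% (detergent screen) or 0.0001% Triton X-100 was preincubated with compounds for 15 min at room temperature. Nitrocefin was then added from an 800 uM solution, and hydrolysis was followed at 480 nm.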
# SARS PLP yeast: qHTS of Yeast-based Assay for SARS-CoV PLP; S. cerevisiae expressing SARS-CoV PLpro, growth rescue; Potency, µM (top dose mostly 32.9 µM), for the others: at the highest dose activity, positive = growth rescue, actives largely listed as activators; actives 0.19% (n = 330,000); AID 485353, 2010; calls by dose curve; further: 0% is about no effect; nearly all actives have a fitted effect of over 55% in size
# AmpC detergent: qHTS Inhibitors of AmpC Beta-Lactamase (assay with detergent) | P00811 | AmpC hydrolysis of nitrocefin, absorbance 480 nm, 0.01% Triton | Potency, µM (doses to about 114 µM), inactives show at the highest dose activity change, negative = inhibition, hits mostly inhibitors | actives 0.041% (n = 370,000) | AID 485294, 2010;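 further: 0% = no-compound wells and -100% = no-enzyme wells; nearly all actives have a fitted effect of over 25% in size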
#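 AmpC (5.3 nM in the dispensed reagent) in 20 mM phosphate pH 7.0 with 0.01% (detergent screen) or 0.0001% Triton X-100 was preincubated with compounds for 15 min at room temperature. Nitrocefin was then added from an 800 uM solution, and hydrolysis was followed at 480 nm.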
# The depositor's hits bear a star; i = inactive; ? = inconclusive; / = not tested or not shown; ! = repeats disagree; [ ] = another dose, or the depositor's remark. The list is not random: actives were taken first. Their share in the collection is about 1.4%. Unless noted, the call rests on the fitted dose curve; in most records, active means well fitted curve in the direction sought with a large enough effect; inconclusive means small, poorly fitted or top-dose-only effect, or another doubt; inactive means no such curve, though single readings can be large; an effect the other way counts as inactive or inconclusive. Potency means the concentration at half of the fitted maximal effect.
SMILES,AMA1-RON2 inh,VACV Venus inh,Vaccinia mCherry,AmpC no deterg,SARS PLP yeast,AmpC detergent
Fc1ccc(N2CCN(C3=Nc4cccc5cccc3c45)CC2)cc1,22µM*,-19%,-23%,-27%[11.4 µM],0%,?
CC(C)C(=O)Nc1nc2cc3c(cc2s1)OCO3,-7%,-4%,?,10µM*,-10%,?
O=C(/C=C/c1ccccc1)NC(NC(=S)Nc1cc(Cl)ccc1Cl)C(Cl)(Cl)Cl (stereo not drawn),10%,?,10µM*,-44%,0%,-11%
COc1cccc(C(=O)c2sc(NC(C)C)nc2N)c1,0%,7.1µM*,/,-22%,-5%,-8%
Cc1nc2cc(NC(=O)[C@@H]3C[C@@H](Sc4ccccn4)CN3Cc3cccc(Cl)c3)ccc2s1,/,2%,-8%,/,/,/
COCc1c(C(=O)NC2CCCC2)cnn1-c1nccc(-c2cc(C)sc2C)n1,/,-6%,-11%,/,/,/
CCCOc1cccc(-c2cc(C(=O)NN)c3ccccc3n2)c1,44%,-11%,-29%,10µM*,-1%,-13%
Cc1ccc(C)c(Cn2c(-c3cccs3)nc3ccccc32)c1,/,-4%,3%,/,/,-3%
CN(c1ccccc1C(=O)NCC1CCCO1)S(C)(=O)=O (stereo not drawn),-4%,/,/,0.16µM*,2%,1%
CCC(C)N1CC23C=CC(O2)C(C(=O)OC)C3C1=O (stereo not drawn),-2%,/,/,22µM*,0%,2%
N#Cc1ccc(C23OCCN2CCn2c3c3ccccc3[n+]2[O-])cc1 (stereo not drawn),40%,-26%,4µM*,-12%,7%,/
O=C(NCCc1ccccn1)C1CC12CCN(C(=O)c1cccc(C(F)(F)F)c1)CC2 (stereo not drawn),/,-5%,-12%,/,/,/
CNc1c(Br)cc(C(O)C2=CCc3ccccc32)cc1Br (stereo not drawn),/,-16%,-22%,/,/,/
COc1ccc(-c2oc3ccc(N4CCOCC4)cc3c2C#CCO)cc1,-2%,?,5.6µM*,/,/,/
O=C(Nc1cccc(S(=O)(=O)N2CCCCC2)c1)c1ccc(S(=O)(=O)C(F)F)cc1,-13%,-28%,-22%,22µM*,0%,-14%
Cn1c(N)c(C(=O)CCl)c(=O)n(Cc2ccccc2)c1=O,-7%,?,-31%,-28%,-9%,-10%
COc1cccc(CNC(=O)c2c(OC)cc(=O)n3c2CCN(C(=O)c2ccccc2Cl)CC3)c1,/,-8%,i,/,/,/
COc1cc2nc(NC3CCN(C)CC3)nc(NC3CCN(C)CC3)c2cc1OC,/,-20%,-7%,/,/,/
Cc1ccccc1NS(=O)(=O)c1cc(C(=O)Nc2cccc([N+](=O)[O-])c2)ccc1C,0%[2.32 µM],11µM*,?,-36%,-6%,-17%
Cc1cnc(CNc2nc(-c3ccc(C(=O)N(C)C)cc3)nc3ccccc23)cn1,/,2%,-1%,/,/,/
COC1=CC(=O)C(O)=C/C1=C\C=C\c1ccccc1,/,2%,-5%,/,/,/
CCCCS(=O)CC(CS(=O)CCCC)OC(=O)c1ccccc1 (stereo not drawn),4%,/,/,15%,2%,-17%
C=C1CCC[C@]2(C)C[C@H]3OC(=O)C(CN(C)CC(OC)OC)[C@H]3CC12 (stereo partly drawn),-24%,?,0.89µM*,75%,1%,-3%
Cc1[nH]n2c(=O)cc(-c3ccc(Cl)cc3)nc2c1-c1ccccc1,/,?,8.9µM*,/,/,1%
CCOC(=O)N1CCC(NC(=O)c2ccc3snnc3c2)CC1,26%,-11%,-15%,45µM*,3%,?
SMILES,AMA1-RON2 inh,VACV Venus inh,Vaccinia mCherry,AmpC no deterg,SARS PLP yeast,AmpC detergent
COCc1ccc(CN2CCOc3c(cc(-c4cc(C)c5cccc(OC)c5n4)cc3OC)C2)o1,/,4%,-19%,/,/,/
CCC1CN(CCNC(=O)c2ccccc2-n2cccn2)Cc2cc(OC)ccc2O1 (stereo not drawn),/,-2%,-15%,/,/,/
Cc1cc(C)c(C(=O)/C=C/c2ccc(C(C)C)cc2)c(=O)[nH]1,3%,?,5µM*,-19%,-8%,0%
COC(CN(C(=O)CCl)C(C(=O)NC1CCCCC1)c1ccc(Cl)cc1)OC (stereo not drawn),2%,-13%,i,-29%,6%,-12%
Cc1nc(SC(C)C(=O)NCC2CCCO2)c2cc(-c3ccccc3)sc2n1 (stereo not drawn),8%,-2%,5µM*,209%,-7%,0%
CC1CCC(C(C)C)C(OC(=O)Cn2c(-c3ccc(Cl)cc3)[n+](C)c3ccccc32)C1 (stereo not drawn),1%,11%[7.34 µM],2%[7.34 µM],117%,-3%,6%
CC(C)CCNC(=O)c1cc([N+](=O)[O-])ccc1N1CCOCC1,-2%,-9%,-10%,-14%,26%,-5%
COCCn1nnnc1CN1CCC(NC(=O)c2ccc(Br)cc2)CC1,5%,-18%,-6%,-11%,-6%,-9%
COC(=O)C1=C(C)N(Cc2ccccc2)C(=NCCc2cccnc2)N[C@H]1c1ccccc1,1%,-20%,4%,42%,-6%,?
COC(=O)c1ccc(NC(=O)COC(=O)c2nc3nccc(C)n3n2)cc1,11%,4%,4%,-24%,-1%,3%
CC(C)N=C(NS(=O)(=O)c1ccccc1)C(Cl)(Cl)Cl,1%[11.6 µM],11µM*,14µM*,?,-29%,1%
Cc1cc(SCC(=O)NC2(C#N)CCCCC2)nc2c(C)cccc12,5%,-5%,-9%,32µM*,1%,-15%
Cc1cccc(C)c1NC(=O)C(=O)NCCCN1CCOCC1,12%,2µM*,6.3µM*,-16%,6%,7%
CC1CCCC(C)N1c1nnc(NC(=O)Cn2c(=O)oc3ccccc32)s1 (stereo not drawn),25%,-9%,?,10µM*,19%,0%
CCSc1ncnc2c1oc1ccccc12,24%,/,/,-13%,11%,?
Cc1ccc(NC(=S)Nc2ccc3cn[nH]c3c2)c(C)c1,-10%,-1%,-18%,-29%,1%,4%
c1ccc(-c2cc(-c3ccccc3)[n+](-c3ccccc3)c(-c3ccccc3)c2)cc1,-7%,?,-40%,21%,1%,3%
